Results as given in ChEMBL document CHEMBL1857833, “Screening and optimization of specific chemical series against human African Trypanosomiasis (HAT)”.
Out of some 4,400 compounds screened, about 390 (8.9%) showed an effect of 50% or more. The full list was thinned out, with strong results kept by preference.

tested on: Trypanosoma brucei; assay: DNDI: Inhibition of Human African Trypanosomiasis, SBRI 427, in vitro at 2 ug.mL-1; type: functional

Compared with `COc1ccc(CN/C(=N\O)c2cccnc2OCC(C)C)cc1`, `COCCN/C(=N\O)c1cccnc1Oc1ccc(C(C)C)cc1` is higher in “% inhibition” value: -1% for the first, 97% for the second.

Going from `C#CC(CC)(CC)NCc1coc(-c2ccc(OC)cc2)n1` to `CCOc1ccc(-c2nc(CNc3ccnn3CC)co2)cc1`, the “% inhibition” value falls from -8% to -10%.

First: C=CCc1ccc(Oc2ccc(/C(=N/O)NCc3ccncc3)cn2)c(OC)c1
Second: C=CCc1ccc(Oc2cc(/C(=N/O)NCc3ccncc3)ccn2)c(OC)c1
The “% inhibition” value of the first is higher: 80% for the first, 23% for the second.

First: C=CCc1ccc(Oc2cc(/C(=N/O)NCc3cccnc3)ccn2)c(OC)c1
Second: C=CCc1ccc(Oc2cc(/C(=N/O)NCc3cccc(OC)c3)ccn2)c(OC)c1
The “% inhibition” value of the first is lower: 3% for the first, 35% for the second.

Going from `C=CCc1ccc(Oc2cc(/C(=N/O)NCc3ccc(OC)cc3)ccn2)c(OC)c1` to `C=CCc1ccc(Oc2ccc(/C(=N/O)NCc3ccc(OC)cc3)cn2)c(OC)c1`, the “% inhibition” value falls from 88% to 10%.

First: c1ccc(-c2nccn2Cc2coc(-c3cccc4ccccc34)n2)cc1
Second: Cc1cccc(-c2nc(CNC(C)c3cccc4ccccc34)co2)c1 (configuration not stated)
The “% inhibition” value of the first is lower: -1% for the first, 14% for the second.

First: O/N=C(\NCc1ccco1)c1cccnc1OCc1ccccc1
Second: CCc1ccc(Oc2ncccc2/C(=N/O)NCCOC)cc1
The “% inhibition” value of the first is lower: 17% for the first, 86% for the second.

Compared with `CSc1ccc(Oc2cc(/C(=N/O)NCc3c(F)cccc3F)ccn2)cc1`, `O/N=C(\NCc1ccccc1F)c1ccnc(Oc2ccc(F)c(Cl)c2)c1` is higher in “% inhibition” value: 19% for the first, 44% for the second.

Compared with `COc1cc(CN(C)Cc2coc(-c3cccc4ccccc34)n2)cc(OC)c1OC`, `CN(Cc1coc(-c2cccc3ccccc23)n1)C(C)(C)C` is higher in “% inhibition” value: -3% for the first, 7% for the second.

Compared with `CCn1nccc1NCc1coc(-c2ccc(F)cc2)n1`, `Cc1cn(Cc2coc(-c3ccc(F)cc3)n2)cn1` is higher in “% inhibition” value: -5% for the first, 9% for the second.

Going from `COc1cccc(-c2nc(CN(C)CCC#N)co2)c1` to `COc1cccc(-c2nc(CN3CCCCC3)co2)c1`, the “% inhibition” value rises from 4% to 12%.

First: C=CCc1ccc(Oc2ncccc2/C(N)=N/O)c(OC)c1
Second: COCCN/C(=N\O)c1cccnc1Oc1ccc(OC)cc1
The “% inhibition” value of the first is higher: 18% for the first, 8% for the second.

Compared with `CN(/C(=N\O)c1ccnc(Oc2ccc(F)c(Cl)c2)c1)C1CCCCC1`, `CN(/C(=N\O)c1ccnc(Oc2ccc(F)c(F)c2)c1)C1CCCCC1` is lower in “% inhibition” value: 94% for the first, 35% for the second.

Going from `O/N=C(/c1ccnc(Oc2ccc(F)c(Cl)c2)c1)N1CCCCC1` to `O/N=C(/c1ccnc(Oc2ccc(Cl)cc2)c1)N1CCCCC1`, the “% inhibition” value rises from 8% to 23%.

First: O/N=C(\NC1CCCCC1)c1ccnc(Oc2ccc(F)c(Cl)c2)c1
Second: O/N=C(\NC1CCCC1)c1ccnc(Oc2ccc(F)c(Cl)c2)c1
The “% inhibition” value of the first is lower: 88% for the first, 96% for the second.

Compared with `CN(/C(=N\O)c1ccnc(Oc2cc(Cl)ccc2Cl)c1)C1CCCCC1`, `O/N=C(\NCC1CCCCC1)c1ccnc(Oc2ccc(F)c(Cl)c2)c1` is lower in “% inhibition” value: 16% for the first, 5% for the second.

First: CC1CCCC(C)N1/C(=N\O)c1ccnc(Oc2ccc(F)c(Cl)c2)c1 (configuration not stated)
Second: CC1CCC(N/C(=N\O)c2ccnc(Oc3ccc(F)c(Cl)c3)c2)CC1 (configuration not stated)
The “% inhibition” value of the first is lower: 9% for the first, 42% for the second.

Going from `N#CCCN(Cc1coc(-c2ccc(Cl)cc2Cl)n1)CC1CCCO1` (configuration not stated) to `Cc1ccc(/C(=N/O)NCC2CCCO2)c(Oc2cc(Cl)ccc2Cl)n1` (configuration not stated), the “% inhibition” value rises from 9% to 85%.

First: Oc1ccc(-c2nc(CN3CCN(Cc4ccccc4)CC3)co2)cc1
Second: Cc1ccc(-c2nc(CN3CCN(C/C=C/c4ccccc4)CC3)co2)cc1
The “% inhibition” value of the first is higher: 18% for the first, 8% for the second.

First: C1=CCN(Cc2coc(-c3ccco3)n2)CC1
Second: O=C(c1ccco1)N1CCN(Cc2coc(-c3ccccc3F)n2)CC1
The “% inhibition” value of the first is higher: 30% for the first, 4% for the second.

Compared with `CC1(C)Cc2cccc(Oc3ccc(/C(=N/O)NCC4CCCCC4)cn3)c2O1`, `O/N=C(\NCC1CCCCC1)c1ccnc(Oc2ccc(Cl)cc2)c1` is higher in “% inhibition” value: 34% for the first, 98% for the second.

First: Cc1cccc(-c2nc(Cn3ccnc3)co2)c1
Second: Cc1cn(Cc2coc(-c3cccc(F)c3)n2)c(C)n1
The “% inhibition” value of the first is higher: 15% for the first, 5% for the second.

First: Cc1ccc(/C(=N/O)NCC2CCCO2)c(Oc2ccc(F)c(F)c2)n1 (configuration not stated)
Second: Cc1ccc(/C(=N/O)NCC2CCCO2)c(Oc2ccc(F)c(Cl)c2)n1 (configuration not stated)
The “% inhibition” value of the first is lower: 8% for the first, 42% for the second.

First: Cc1ccc(/C(=N/O)NC2CCC2)c(Oc2ccc(Cl)cc2)n1
Second: Cc1ccc(/C(=N/O)NC2CC2)c(Oc2ccc(Cl)cc2)n1
The “% inhibition” value of the first is lower: -9% for the first, 9% for the second.

Compared with `Cc1ccc(/C(=N/O)NC2CCc3ccccc32)c(Oc2cc(Cl)ccc2Cl)n1` (configuration not stated), `Cc1ccc(/C(=N/O)NC2CCCC2)c(Oc2cc(Cl)ccc2Cl)n1` is higher in “% inhibition” value: -38% for the first, 100% for the second.

First: Cc1ccc(/C(=N/O)NC2CCCCC2)c(Oc2ccc(Cl)cc2)n1
Second: Cc1ccc(/C(=N/O)NC2CCCCC2)c(Oc2cc(Cl)ccc2Cl)n1
The “% inhibition” value of the first is lower: 22% for the first, 97% for the second.

First: Cc1ccc(/C(=N/O)NCC2CCCCC2)c(Oc2c(F)c(F)cc(F)c2F)n1
Second: Cc1ccc(/C(=N/O)NCC2CCCCC2)c(Oc2cc(Cl)ccc2Cl)n1
The “% inhibition” value of the first is lower: 12% for the first, 51% for the second.

First: Cc1ccc(/C(=N/O)NCC2CC2)c(Oc2cc(Cl)ccc2Cl)n1
Second: CCC(CC)N/C(=N\O)c1ccc(C)nc1Oc1cc(Cl)ccc1Cl
The “% inhibition” value of the first is lower: -4% for the first, 100% for the second.

First: Cc1ccc(/C(=N/O)NCCN2CCOCC2)c(OCc2ccccn2)n1
Second: Cc1ccc(/C(=N/O)NCCN2CCOCC2)c(Oc2cccc3ccccc23)n1
The “% inhibition” value of the first is higher: 4% for the first, -6% for the second.

Going from `COc1cccc(OC)c1CNCc1coc(-c2ccc(Br)cc2)n1` to `COc1ccc(CNCc2coc(-c3cccc(F)c3)n2)cc1OC`, the “% inhibition” value rises from 7% to 13%.

Compared with `CCOc1cccc(-c2nc(CN3CCCCC3)co2)c1`, `Fc1ccc(-c2nc(CN3CCN(c4cccc(Cl)c4)CC3)co2)cc1` is lower in “% inhibition” value: -5% for the first, -16% for the second.

Going from `COCCN(/C(=N\O)c1ccc(C)nc1OCc1ccccc1F)C(C)C` to `COCC(C)N/C(=N\O)c1ccc(C)nc1Oc1cccc(F)c1` (configuration not stated), the “% inhibition” value rises from 18% to 20%.

First: CCOc1ccccc1-c1nc(Cn2cc(C)nc2C)co1
Second: CCN(Cc1coc(-c2cccc(OC)c2)n1)c1cccc2ccccc12
The “% inhibition” value of the first is lower: 7% for the first, 11% for the second.

Compared with `COCCN(CCOC)Cc1coc(-c2ccc(C)cc2)n1`, `CN(C)CCN(Cc1ccccc1)Cc1coc(-c2cccc(F)c2)n1` is lower in “% inhibition” value: 28% for the first, -25% for the second.

Compared with `Cc1ccc(/C(=N/O)N2CCCN(C)CC2)c(Oc2cc(Cl)ccc2Cl)n1`, `Cc1ccc(/C(=N/O)N2CCN(C)CC2)c(Oc2cc(Cl)ccc2Cl)n1` is lower in “% inhibition” value: 55% for the first, 5% for the second.

Going from `Cc1ccc(/C(=N/O)N2CCCCC2)c(Oc2cc(Cl)ccc2Cl)n1` to `O/N=C(/c1ccnc(Oc2ccc(Cl)cc2)c1)N1CCCCCC1`, the “% inhibition” value falls from 33% to 18%.

Going from `Cc1cc(C)cc(Oc2ccc(/C(=N/O)N3CCCCC3)cn2)c1` to `CC(C)c1cccc(Oc2cc(/C(=N/O)N3CCN(C)CC3)ccn2)c1`, the “% inhibition” value falls from 6% to 4%.

Going from `Cc1ccc(Oc2nc(C)ccc2/C(=N/O)N2CCN(c3ccccc3)CC2)c(C)c1` to `COc1ccc(Oc2cc(/C(=N/O)N3CCN(c4ccccc4)CC3)ccn2)cc1`, the “% inhibition” value rises from 15% to 22%.

Going from `O/N=C(/c1ccc(Oc2cccc3cccnc23)nc1)n1ccnc1` to `Cc1ccc(/C(=N/O)n2ccnc2)c(OCc2ccccn2)n1`, the “% inhibition” value rises from -3% to 16%.

First: COCCN/C(=N\O)c1cccnc1Oc1cccc(C(F)(F)F)c1
Second: CN1CCCC1CCN/C(=N\O)c1cccnc1Oc1cccc(C(F)(F)F)c1 (configuration not stated)
The “% inhibition” value of the first is lower: 1% for the first, 3% for the second.

Going from `COc1ccc(Oc2ncccc2/C(=N/O)Nc2ccc(C(C)C)cc2)cc1` to `Cc1ccc(/C(=N/O)Nc2ccc(C(C)C)cc2)c(Oc2cc(Cl)ccc2Cl)n1`, the “% inhibition” value rises from -14% to 14%.

Going from `CCc1ccc(Oc2ncccc2/C(=N/O)NCCN(C)C)cc1` to `CCC(CC)N/C(=N\O)c1ccc(C)nc1Oc1cccc(F)c1`, the “% inhibition” value rises from 5% to 88%.

Compared with `O/N=C(\NCc1ccncc1)c1ccnc(Oc2ccc(Cl)cc2)c1`, `O/N=C(\NC1CCCC1)c1ccnc(Oc2ccc(Cl)cc2)c1` is higher in “% inhibition” value: 20% for the first, 93% for the second.

Going from `CC1CCCN1/C(=N\O)c1ccnc(Oc2ccc(Cl)cc2)c1` (configuration not stated) to `O/N=C(\NC1CCCCC1)c1ccnc(Oc2ccc(Cl)cc2)c1`, the “% inhibition” value rises from -11% to 99%.

Going from `CCOc1ccc(Oc2cc(/C(=N/O)NCC3CCCCC3)ccn2)cc1` to `CCOc1ccc(Oc2cc(/C(=N/O)N3Cc4ccccc4C3)ccn2)cc1`, the “% inhibition” value falls from 33% to 3%.

First: Cc1ccc(/C(=N/O)N2CC(C)CC(C)C2)c(Oc2ccc3oc4ccccc4c3c2)n1 (configuration not stated)
Second: Cc1ccc(/C(=N/O)N2Cc3ccccc3C2)c(Oc2cccc(C(C)C)c2)n1
The “% inhibition” value of the first is higher: 11% for the first, 0% for the second.

Going from `Clc1ccccc1-c1nc(CN(CCc2ccccc2)Cc2ccccc2)co1` to `O/N=C(/c1ccnc(Oc2ccc(Cl)cc2)c1)N1CCN(c2ccccc2)CC1`, the “% inhibition” value rises from 17% to 28%.

`CCC(CC)N/C(=N\O)c1ccc(C)nc1Oc1cccc(C(C)C)c1` and `CCC(CC)N/C(=N\O)c1ccc(C)nc1Oc1ccc(SC)c(C)c1` are the same in “% inhibition” value: 6% for the first, 6% for the second.

First: Cc1ccc(/C(=N/O)NC(C)C)c(Oc2ccc(F)c(F)c2)n1
Second: CCC(CC)N/C(=N\O)c1ccc(C)nc1Oc1ccc(F)c(Cl)c1
The “% inhibition” value of the first is lower: 4% for the first, 100% for the second.

First: COc1cc(-c2nc(CN3CCN(C)CC3)co2)cc(OC)c1OC
Second: CC(C)c1cccc(Oc2cc(/C(=N/O)N3CCN(c4ccccc4)CC3)ccn2)c1
The “% inhibition” value of the first is lower: -2% for the first, 86% for the second.

First: O/N=C(\NC1CCc2ccccc21)c1ccc(Oc2ccc(-n3ccnc3)cc2)nc1 (configuration not stated)
Second: CC(C)c1cccc(Oc2cc(/C(=N/O)N3Cc4ccccc4C3)ccn2)c1
The “% inhibition” value of the first is lower: -1% for the first, 67% for the second.

First: CC(C)c1cccc(Oc2cc(/C(=N/O)N3CCC=N3)ccn2)c1
Second: O/N=C(/c1ccnc(Oc2cccc(F)c2)c1)N1CCC=N1
The “% inhibition” value of the first is higher: 53% for the first, 4% for the second.

Going from `O/N=C(/c1ccnc(Oc2ccc(F)c(Cl)c2)c1)N1CCN(c2ccccc2)CC1` to `O/N=C(/c1ccnc(Oc2ccc(F)c(Cl)c2)c1)N1CCN(c2ccc(F)cc2)CC1`, the “% inhibition” value falls from 58% to 34%.

With `COc1ccc(Oc2cc(/C(=N/O)N3CCC=N3)ccn2)cc1` the “% inhibition” value was 39%.
